# From the supplement of paper PMC10849652
# Targets with a hit are over-represented here; the source holds about 8,800 in all. About 0.5% of all pairs of compound and target were hits. Values without a mark were called inactive.
# Key:
# Experiment in all cases: log2 fold change, soluble protein after heating vs DMSO (PISA); higher = thermal stabilisation; K562 lysate, 10 uM; active = over 0.2 and 3.5 SD of the protein, either way, in both replicates (recomputed)
# erlotinib = compound: C#Cc1cccc(Nc2ncnc3cc(OCCOC)c(OCCOC)cc23)c1 [erlotinib]
# Procedure, shortened: (§1)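 Quantification was by TMTpro 16plex LC-MS/MS with equalised channel sums, applied to the supernatant after 21,000xg for 90 min. Samples were crude K562 extract at 1 mg/mL protein in PBS pH 7.4 with 1 mM MgCl2, treated with 10 μM compound for 30 min, heated for 3 min across 48°C-58°C, pooled and brought to 0.5% NP-40 at 4°C. Values are log-two fold changes in thermal stability relative to solvent controls, from duplicates.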
# [1] = compound: C/C(=N\NC(=O)C1=CC(=CC=C1)S(=O)(=O)N2CCOCC2)/C3=C(C=CC(=C3)Cl)O
# Procedure, shortened: as §1
# [2] = compound: C1=CC(=CC=C1C2=NC3=C(N2)C=C(C=C3)C(=O)N)OC4=CC=C(C=C4)Cl
# Procedure, shortened: as §1
# [3] = compound: C1=CC2=C(C=CC(=C2)/C=C\3/C(=O)NC(=NCC4=CC=CS4)S3)N=C1
# Procedure, shortened: as §1
# [4] = compound: C1=CC2=NC=CN=C2C=C1/C=C/3\C(=O)NC(=O)S3
# Procedure, shortened: as §1
# [5] = compound: C1=CC=C(C=C1)C2=NC(=C(N2)C3=CC=NC=C3)C4=CC(=C(C=C4)Cl)O
# Procedure, shortened: as §1
# [6] = compound: C1=CC=C2C(=C1)C3=NNC4=CC=CC(=C43)C2=O
# Procedure, shortened: as §1
# [7] = compound: C1CCN(C1)C(=O)NC2=CC=CC(=C2)NC3=NC=C(C(=N3)NCCC4=CN=CN4)Br
# Procedure, shortened: as §1
# [8] = compound: C1CN(CCC1(CC2=CC=C(C=C2)Cl)N)C3=NC=NC4=C3C=CN4
# Procedure, shortened: as §1
# IRAK-1-4 Inhibitor I = compound: C1COCCN1CCN2C3=CC=CC=C3N=C2NC(=O)C4=CC(=CC=C4)[N+](=O)[O-] [IRAK-1-4 Inhibitor I]
# Procedure, shortened: as §1
# ibrutinib = compound: C=CC(=O)N1CCC[C@@H](n2nc(-c3ccc(Oc4ccccc4)cc3)c3c(N)ncnc32)C1 [ibrutinib]
# Procedure, shortened: as §1
# [9] = compound: CC(=O)c1cnc2ccc(-c3cc(Cl)c(O)c(Cl)c3)nc2c1N[C@H]1CC[C@H](CN(C)C)CC1
# Procedure, shortened: as §1
# ralimetinib = compound: CC(C)(C)Cn1c(N)nc2ccc(-c3[nH]c(C(C)(C)C)nc3-c3ccc(F)cc3)nc21 [ralimetinib]
# Procedure, shortened: as §1
# [10] = compound: CC(C)(O)CC(=O)NCCn1ccc2ncnc(Nc3ccc(Oc4cccc(C(F)(F)F)c4)c(Cl)c3)c21
# Procedure, shortened: as §1
# [11] = compound: CC(C)C1=C2N=C(C=C(N2N=C1)NCC3=CC=CC=C3)NCCCCCCN
# Procedure, shortened: as §1
# [12] = compound: CC1=C(C(CC(=O)N1)C2=CC=C(C=C2)C(F)(F)F)C(=O)NC3=C(C=C4C(=C3)C=NN4)F
# Procedure, shortened: as §1
# [13] = compound: CC1=C(C2=C(C=C1)C(=O)C3=CC=CC=C3N2CCCN)C
# Procedure, shortened: as §1
# [14] = compound: CC1=C(C=C(C=C1)NC(=O)C2=CC(=CC=C2)C(C)(C)C#N)NC3=CC4=C(C=C3)N=CN(C4=O)C
# Procedure, shortened: as §1
# [15] = compound: CC1=C(C=C(C=C1)NC(=O)C2=CC(=CC=C2)N(C)C)NC(=O)C3=CC=C(C=C3)O
# Procedure, shortened: as §1
# [16] = compound: CC1=CC=C(C=C1)SC2=C3C=C(SC3=CN=C2)C(=O)N
# Procedure, shortened: as §1
# Sequence of UniProt Q14258 (Q14258 whole entry, looked up): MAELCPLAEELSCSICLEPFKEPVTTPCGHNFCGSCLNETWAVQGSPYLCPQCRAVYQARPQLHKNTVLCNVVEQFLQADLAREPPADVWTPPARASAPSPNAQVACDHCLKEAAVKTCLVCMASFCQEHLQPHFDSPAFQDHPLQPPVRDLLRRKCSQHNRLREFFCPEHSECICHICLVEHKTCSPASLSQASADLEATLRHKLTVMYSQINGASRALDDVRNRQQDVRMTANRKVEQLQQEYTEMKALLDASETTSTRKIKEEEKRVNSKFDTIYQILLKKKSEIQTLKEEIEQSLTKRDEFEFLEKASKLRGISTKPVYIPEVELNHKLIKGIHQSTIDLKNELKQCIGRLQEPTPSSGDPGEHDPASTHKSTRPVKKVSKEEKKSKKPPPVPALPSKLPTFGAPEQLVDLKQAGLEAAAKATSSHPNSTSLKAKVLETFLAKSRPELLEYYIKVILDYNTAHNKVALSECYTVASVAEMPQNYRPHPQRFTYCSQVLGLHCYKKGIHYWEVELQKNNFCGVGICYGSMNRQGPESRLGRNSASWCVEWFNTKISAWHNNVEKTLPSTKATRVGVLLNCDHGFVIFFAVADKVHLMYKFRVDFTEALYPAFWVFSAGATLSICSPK
# Sequence of UniProt Q9UKI8 (Q9UKI8 whole entry, looked up): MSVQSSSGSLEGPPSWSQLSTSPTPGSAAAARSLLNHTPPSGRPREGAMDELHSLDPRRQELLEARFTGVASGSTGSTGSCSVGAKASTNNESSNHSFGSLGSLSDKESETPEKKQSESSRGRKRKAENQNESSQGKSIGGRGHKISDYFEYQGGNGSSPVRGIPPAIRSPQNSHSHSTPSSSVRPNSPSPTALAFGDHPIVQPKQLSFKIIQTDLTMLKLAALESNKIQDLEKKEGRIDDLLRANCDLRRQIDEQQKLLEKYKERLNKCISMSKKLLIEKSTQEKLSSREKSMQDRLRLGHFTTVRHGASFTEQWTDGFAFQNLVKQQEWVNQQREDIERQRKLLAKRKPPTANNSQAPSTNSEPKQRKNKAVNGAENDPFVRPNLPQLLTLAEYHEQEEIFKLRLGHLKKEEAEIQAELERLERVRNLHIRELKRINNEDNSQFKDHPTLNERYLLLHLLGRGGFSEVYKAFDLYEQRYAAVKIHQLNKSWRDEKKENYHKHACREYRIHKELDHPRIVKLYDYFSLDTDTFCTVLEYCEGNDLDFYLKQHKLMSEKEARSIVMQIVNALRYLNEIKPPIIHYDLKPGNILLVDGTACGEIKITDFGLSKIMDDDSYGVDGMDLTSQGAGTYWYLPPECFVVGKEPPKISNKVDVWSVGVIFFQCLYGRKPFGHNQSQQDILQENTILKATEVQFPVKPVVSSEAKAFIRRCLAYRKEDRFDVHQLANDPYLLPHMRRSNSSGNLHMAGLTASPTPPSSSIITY
# Sequence of UniProt P06753 (P06753 whole entry, looked up): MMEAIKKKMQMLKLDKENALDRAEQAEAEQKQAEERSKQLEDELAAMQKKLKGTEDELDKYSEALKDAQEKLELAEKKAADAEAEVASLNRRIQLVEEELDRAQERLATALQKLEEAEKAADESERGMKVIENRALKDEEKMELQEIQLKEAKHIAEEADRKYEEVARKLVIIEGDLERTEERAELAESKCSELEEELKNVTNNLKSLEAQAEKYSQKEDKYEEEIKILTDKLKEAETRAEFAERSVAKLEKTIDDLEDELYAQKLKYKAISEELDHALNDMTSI
# Sequence of UniProt Q9NUJ3 (Q9NUJ3 whole entry, looked up): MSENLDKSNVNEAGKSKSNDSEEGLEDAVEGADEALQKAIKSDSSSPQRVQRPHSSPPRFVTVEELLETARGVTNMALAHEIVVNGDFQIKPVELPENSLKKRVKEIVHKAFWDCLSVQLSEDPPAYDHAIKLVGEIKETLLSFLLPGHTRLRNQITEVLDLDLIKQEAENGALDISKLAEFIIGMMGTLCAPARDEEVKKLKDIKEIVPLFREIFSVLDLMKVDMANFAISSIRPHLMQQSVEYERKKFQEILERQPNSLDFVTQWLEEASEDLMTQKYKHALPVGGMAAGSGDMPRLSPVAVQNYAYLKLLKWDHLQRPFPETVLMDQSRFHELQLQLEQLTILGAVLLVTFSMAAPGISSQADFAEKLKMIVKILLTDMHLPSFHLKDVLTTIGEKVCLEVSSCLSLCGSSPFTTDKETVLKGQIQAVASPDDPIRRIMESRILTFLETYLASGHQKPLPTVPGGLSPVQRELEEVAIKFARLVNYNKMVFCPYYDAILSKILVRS
# Sequence of UniProt O95801 (O95801 whole entry, looked up): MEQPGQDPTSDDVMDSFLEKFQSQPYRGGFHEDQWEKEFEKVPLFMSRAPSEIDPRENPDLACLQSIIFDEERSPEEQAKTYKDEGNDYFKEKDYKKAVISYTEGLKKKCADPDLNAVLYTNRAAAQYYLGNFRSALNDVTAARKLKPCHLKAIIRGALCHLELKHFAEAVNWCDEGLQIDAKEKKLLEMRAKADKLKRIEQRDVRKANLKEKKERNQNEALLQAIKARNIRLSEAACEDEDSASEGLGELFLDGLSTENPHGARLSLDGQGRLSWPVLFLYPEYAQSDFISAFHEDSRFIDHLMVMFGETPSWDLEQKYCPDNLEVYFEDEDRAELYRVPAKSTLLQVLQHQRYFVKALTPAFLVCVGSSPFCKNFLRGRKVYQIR
# Sequence of UniProt Q5R3I4 (Q5R3I4 whole entry, looked up): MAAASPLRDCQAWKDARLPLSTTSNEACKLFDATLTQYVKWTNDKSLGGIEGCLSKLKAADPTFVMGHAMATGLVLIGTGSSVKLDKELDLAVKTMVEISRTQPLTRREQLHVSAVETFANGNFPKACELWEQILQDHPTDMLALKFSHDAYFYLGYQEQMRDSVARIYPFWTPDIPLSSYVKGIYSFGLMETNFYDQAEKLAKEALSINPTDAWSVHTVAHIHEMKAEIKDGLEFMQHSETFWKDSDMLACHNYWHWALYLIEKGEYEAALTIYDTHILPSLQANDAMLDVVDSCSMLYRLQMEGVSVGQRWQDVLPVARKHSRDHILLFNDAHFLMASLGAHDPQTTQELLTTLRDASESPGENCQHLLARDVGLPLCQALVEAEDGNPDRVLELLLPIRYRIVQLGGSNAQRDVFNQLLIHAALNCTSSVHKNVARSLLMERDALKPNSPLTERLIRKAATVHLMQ
# Sequence of UniProt Q14166 (Q14166 whole entry, looked up): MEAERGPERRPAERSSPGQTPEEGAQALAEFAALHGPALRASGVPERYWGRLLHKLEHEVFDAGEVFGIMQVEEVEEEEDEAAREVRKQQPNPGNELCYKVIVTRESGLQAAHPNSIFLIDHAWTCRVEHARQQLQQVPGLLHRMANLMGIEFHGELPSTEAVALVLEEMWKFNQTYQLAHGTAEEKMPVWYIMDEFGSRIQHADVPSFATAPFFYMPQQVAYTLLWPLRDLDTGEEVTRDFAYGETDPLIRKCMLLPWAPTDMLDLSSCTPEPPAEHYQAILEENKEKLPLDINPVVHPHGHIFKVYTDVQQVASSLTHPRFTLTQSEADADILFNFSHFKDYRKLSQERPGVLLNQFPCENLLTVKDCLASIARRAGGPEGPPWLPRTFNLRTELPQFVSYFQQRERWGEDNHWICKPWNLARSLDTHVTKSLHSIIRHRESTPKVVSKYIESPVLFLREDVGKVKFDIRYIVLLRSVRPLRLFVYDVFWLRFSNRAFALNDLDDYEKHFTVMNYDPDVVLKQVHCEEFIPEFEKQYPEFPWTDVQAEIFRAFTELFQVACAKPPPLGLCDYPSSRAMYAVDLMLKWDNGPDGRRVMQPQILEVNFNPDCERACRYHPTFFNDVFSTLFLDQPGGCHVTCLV
# Sequence of UniProt Q9H497 (Q9H497 whole entry, looked up): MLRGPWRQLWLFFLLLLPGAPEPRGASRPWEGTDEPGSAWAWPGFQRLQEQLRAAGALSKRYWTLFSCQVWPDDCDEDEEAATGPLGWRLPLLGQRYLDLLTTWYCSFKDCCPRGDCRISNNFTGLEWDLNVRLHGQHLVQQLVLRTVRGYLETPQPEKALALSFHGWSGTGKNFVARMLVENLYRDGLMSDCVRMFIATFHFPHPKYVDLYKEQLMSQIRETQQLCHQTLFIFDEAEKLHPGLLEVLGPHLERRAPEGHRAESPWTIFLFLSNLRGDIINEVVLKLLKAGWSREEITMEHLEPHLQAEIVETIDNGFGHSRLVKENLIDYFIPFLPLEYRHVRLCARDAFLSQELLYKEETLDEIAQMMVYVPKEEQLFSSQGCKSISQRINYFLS
# Sequence of UniProt Q6IPR3 (Q6IPR3 whole entry, looked up): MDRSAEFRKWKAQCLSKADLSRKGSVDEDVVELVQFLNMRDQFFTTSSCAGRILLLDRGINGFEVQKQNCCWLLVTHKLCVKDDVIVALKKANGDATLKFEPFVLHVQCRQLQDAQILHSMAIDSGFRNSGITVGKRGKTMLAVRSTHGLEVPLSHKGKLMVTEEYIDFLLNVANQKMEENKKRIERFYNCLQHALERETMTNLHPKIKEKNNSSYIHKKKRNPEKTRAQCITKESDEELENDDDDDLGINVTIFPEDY
# Sequence of UniProt Q8TBZ6 (Q8TBZ6 whole entry, looked up): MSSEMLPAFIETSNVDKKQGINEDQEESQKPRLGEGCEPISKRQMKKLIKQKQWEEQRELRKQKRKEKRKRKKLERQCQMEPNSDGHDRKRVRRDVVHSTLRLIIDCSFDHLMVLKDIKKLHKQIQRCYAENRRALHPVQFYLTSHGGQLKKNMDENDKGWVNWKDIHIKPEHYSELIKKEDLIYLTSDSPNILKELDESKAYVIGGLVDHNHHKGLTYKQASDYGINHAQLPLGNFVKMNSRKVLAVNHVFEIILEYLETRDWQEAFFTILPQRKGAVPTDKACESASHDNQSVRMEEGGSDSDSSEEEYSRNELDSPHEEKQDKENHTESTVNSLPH
# Sequence of UniProt P61960 (P61960 whole entry, looked up): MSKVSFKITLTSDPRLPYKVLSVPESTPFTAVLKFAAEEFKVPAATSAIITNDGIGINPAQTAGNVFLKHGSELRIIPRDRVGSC
Target,log2 fold change (erlotinib),log2 fold change [1],log2 fold change [2],log2 fold change [3],log2 fold change [4],log2 fold change [5],log2 fold change [6],log2 fold change [7],log2 fold change [8],log2 fold change (IRAK-1-4 Inhibitor I),log2 fold change (ibrutinib),log2 fold change [9],log2 fold change (ralimetinib),log2 fold change [10],log2 fold change [11],log2 fold change [12],log2 fold change [13],log2 fold change [14],log2 fold change [15],log2 fold change [16]
TTC4 (UniProt O95801),0.01,0.013,0.001,0.003,0.005,0.007,-0.038,-0.029,0.025,-0.008,0.002,0.015,0.005,0.011,0.03,-0.029,-0.033,0.026,0.029,0
TYW3 (UniProt Q6IPR3),-0.002,0.003,0.063,-0.032,-0.008,0.002,-0.07,-0.054,0.014,0.018,-0.052,-0.054,-0.016,-0.081,0.043,-0.015,-0.021,0.025,0.01,-0.004
TTLL12 (UniProt Q14166),0.006,0.049,-0.047,0.036,0.027,0.005,-0.023,0,0.021,-0.016,-0.018,0.003,0.026,0.005,0.044,-0.026,-0.032,-0.008,0.031,0.012
TTC38 (UniProt Q5R3I4),0.037,0.015,0.009,0.039,0.007,0.035,-0.022,-0.003,0.068,-0.004,-0.049,0.033,0.008,0.007,-0.011,0.005,0.332 (active),-0.013,0.067,0.014
TRIM25 (UniProt Q14258),-0.01,-0.024,0.028,-0.004,-0.028,0.032,0.008,0.064,0.021,-0.009,-0.001,-0.001,-0.013,0.055,-0.011,-0.002,-0.005,0.005,0.004,0.006
TJP1 isoform 2 (UniProt Q07157),-0.002,0,0.037,-0.007,-0.082,-0.018,-0.041,-0.075,0.039,0.015,0.019,-0.001,-0.007,-0.041,0.036,0.002,-0.025,0.015,0.016,-0.014
UBR3 isoform 4 (UniProt Q6ZT12),0.016,0.044,0.016,0.027,0.005,0.005,-0.07,-0.063,0.032,-0.007,-0.002,-0.023,0.107,-0.009,0.005,0.006,-0.055,-0.016,0.013,0.021
TUT4 (UniProt Q5TAX3),-0.009,-0.048,-0.014,-0.062,-0.054,-0.004,-0.021,-0.029,0.019,0.023,0.024,-0.013,0.006,-0.07,0.023,-0.003,-0.045,-0.165,-0.007,0.041
UFM1 (UniProt P61960),0.035,0.078,-0.003,0.085,0.029,-0.013,0.123,0.066,0.013,-0.009,0.059,0.072,0.008,-0.014,-0.003,-0.04,-0.007,-0.097,-0.038,0.109
TCP11L1 (UniProt Q9NUJ3),0.082,0.032,0.032,0.033,-0.053,0.075,-0.069,-0.005,0.094,0.001,0.026,-0.033,-0.093,-0.061,-0.045,-0.032,-0.052,-0.008,0.02,-0.008
TROAP (UniProt Q12815),-0.023,-0.02,0.028,-0.036,-0.054,0.017,-0.027,0.035,0.104,-0.011,0.191,-0.096,0.042,-0.02,0.037,0.011,0.02,-0.006,0.08,-0.25
TLK1 isoform 2 (UniProt Q9UKI8),0,-0.029,-0.024,-0.013,-0.007,-0.016,0.145,0.007,0.099,0.023,0.017,0.094,0.053,0.01,0.012,-0.002,0.038,-0.013,-0.037,0
TRMT10A (UniProt Q8TBZ6),-0.003,-0.26,-0.007,-0.018,-0.024,0.018,0.252 (active),-0.017,0.044,0.044,-0.002,-0.003,0.021,-0.01,-0.033,0.009,-0.031,0.06,-0.022,0.07
TESC (UniProt Q96BS2),-0.043,0.042,0.03,0.074,-0.042,-0.006,0.036,0.003,0.04,-0.003,0.065,-0.029,0.005,0.056,-0.055,0.043,0.015,0,-0.013,-0.077
TPM3 (UniProt P06753),-0.022,0.027,-0.026,-0.042,-0.012,0.014,0.068,0.035,-0.021,-0.019,0.009,-0.001,-0.028,0.022,0.013,-0.028,0.013,-0.038,-0.016,-0.007
TOR3A (UniProt Q9H497),0,0.002,0.006,-0.008,-0.01,-0.012,-0.087,0.039,0.013,0.021,0.008,0.023,0.002,-0.017,-0.001,0.018,-0.022,-0.036,0.018,0.365 (active)
